Results reported in PubChem BioAssay (Tox21).
Records with an inconclusive call do not appear. Calls of active or inactive are those of the source. Unless noted, calls come from the whole dose curve; as a rule, active = well fitted curve in the direction sought with a large enough effect in the repeat runs; inconclusive = weak or mixed curves; inactive = flat fitted curve, though single readings scatter.

Experiments:
[1] = qHTS assay to test for compound auto fluorescence at 535 nm (green) in HEK293 cells (AID 720680)
[2] = qHTS assay to test for compound auto fluorescence at 460 nm (blue) in HEK293 cell free culture (AID 720681); note: potency is the fitted concentration of half-maximal effect
Outline: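 Test compounds were pinned into cell-free culture medium (DMEM with 10% FBS) and fluorescence was read directly at Ex/Em 405/460 nm. Signals were expressed as fluorescence equivalents of triamterene, with DMSO vehicle as control.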

[3] = qHTS assay to test for compound auto fluorescence at 535 nm (green) in HEK293 cell free culture (AID 720682)
Outline: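 Green-channel intensity (Ex/Em 485/535 nm) was recorded from compound-treated wells containing only DMEM with 10% FBS. Fluorescein provided the equivalency standard.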

[4] = qHTS assay to test for compound auto fluorescence at 590 nm (red) in HEK293 cell free culture (AID 720683)
Outline: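 Tox21 10K library compounds were pinned into cell-free DMEM with 10% FBS and fluorescence was read at excitation 540 nm. Activity is expressed as Rose Bengal sodium equivalency.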

[5] = qHTS assay to test for compound auto fluorescence at 590 nm (red) in HepG2 cell free culture (AID 720684)
Outline: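 Red fluorescence (540 nm excitation, 590 nm emission) was measured after compound transfer into cell-free MEM supplemented with 10% FBS. Values are equivalencies against Rose Bengal sodium.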

[6] = qHTS assay to test for compound auto fluorescence at 460 nm (blue) in HepG2 cell free culture (AID 720685); note: potency is the fitted concentration of half-maximal effect
Outline: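 Compound (23 nL) or DMSO pinned into cell-free MEM with 10% FBS; blue fluorescence read at 405/460 nm excitation/emission, expressed as auto-fluorescence equivalency to triamterene.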

[7] = qHTS assay to test for compound auto fluorescence at 535 nm (green) in HepG2 cell free culture (AID 720686)
[8] = qHTS assay to test for compound auto fluorescence at 460 nm (blue) in HepG2 cells (AID 720687); note: potency is the fitted concentration of half-maximal effect
Outline: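 Cells (2,000/well in MEM with 10% FBS) attached overnight at 37 C, then were exposed to compound or DMSO for 1 hr at 37 C, 5% CO2. Fluorescence read at Ex/Em 405/460 nm, expressed as triamterene-equivalent signal.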

[9] = biological target: Glucocorticoid receptor (Homo sapiens) (UniProt P04150); assay: qHTS assay to identify small molecule agonists of the glucocorticoid receptor (GR) signaling pathway (AID 720691; active = well fitted activation curve with a large enough effect in the signal ratio in the repeat runs, not every such curve was filed as active; the % refers to the signal ratio)
Outline: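 qHTS in GR-bla HeLa cells: 4 h settling at 37 C/5% CO2, 18 h compound incubation at 37 C, 2 h LiveBLAzer B/G FRET substrate at room temperature, fluorescence intensity measured.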

[10] = biological target: Glucocorticoid receptor (Homo sapiens) (UniProt P04150); assay: qHTS assay to identify small molecule antagonists of the glucocorticoid receptor (GR) signaling pathway (AID 720692; active = well fitted inhibition curve with a large enough effect in the signal ratio in the repeat runs, not every such curve was filed as active; the % refers to the signal ratio; note: potency is the fitted concentration of half-maximal effect)
Outline: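 Inhibition of glucocorticoid signalling is measured in HeLa cells with a GRE-controlled beta-lactamase reporter; cells are co-treated with compound and 5 nM dexamethasone (final) for 18 h before FRET substrate readout.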
% is set by controls: 0 for no effect and ±100 for the full control effect; tags give direction and shape of the fitted curve or compound fluorescence and quenching.

Glucocorticoid receptor (Homo sapiens), sequence (P04150 whole entry, looked up): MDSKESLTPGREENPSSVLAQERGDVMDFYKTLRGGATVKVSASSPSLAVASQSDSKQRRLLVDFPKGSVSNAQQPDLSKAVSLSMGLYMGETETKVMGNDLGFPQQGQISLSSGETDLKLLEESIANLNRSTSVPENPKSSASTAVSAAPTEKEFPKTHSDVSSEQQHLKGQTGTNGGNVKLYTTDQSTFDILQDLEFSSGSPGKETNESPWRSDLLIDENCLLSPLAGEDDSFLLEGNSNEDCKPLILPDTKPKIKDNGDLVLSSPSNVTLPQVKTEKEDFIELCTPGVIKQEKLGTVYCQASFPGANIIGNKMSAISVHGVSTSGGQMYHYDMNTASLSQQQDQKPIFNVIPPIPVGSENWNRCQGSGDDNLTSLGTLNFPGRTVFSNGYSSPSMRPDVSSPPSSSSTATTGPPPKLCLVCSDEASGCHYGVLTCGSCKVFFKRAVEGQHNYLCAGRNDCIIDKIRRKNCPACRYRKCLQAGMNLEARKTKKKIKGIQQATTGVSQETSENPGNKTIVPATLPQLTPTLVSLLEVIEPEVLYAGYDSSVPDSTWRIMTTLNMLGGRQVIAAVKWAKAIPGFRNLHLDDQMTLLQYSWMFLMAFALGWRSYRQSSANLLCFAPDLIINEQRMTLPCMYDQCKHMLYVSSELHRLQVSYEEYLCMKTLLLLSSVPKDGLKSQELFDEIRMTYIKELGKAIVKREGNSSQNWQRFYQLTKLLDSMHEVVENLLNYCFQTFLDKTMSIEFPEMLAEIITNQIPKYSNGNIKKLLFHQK

COc1ccc(NC(C)=O)cc1
inactive: outcome [1] | Potency [2] | outcome [3] | outcome [4] | outcome [5] | Potency [6] | outcome [7] | Potency [8] | Potency [9] | Potency [10]

O=C(O)CCNC(=O)c1ccc(N=Nc2ccc(O)c(C(=O)O)c2)cc1
inactive: outcome [1] | Potency [2] | outcome [3] | outcome [4] | outcome [5] | Potency [6] | outcome [7] | Potency [8] | Potency [9] | Potency [10]

OCCN1C[C@H](O)[C@@H](O)[C@H](O)[C@H]1CO
inactive: outcome [1] | Potency [2] | outcome [3] | outcome [4] | outcome [5] | Potency [6] | outcome [7] | Potency [8] | Potency [9] | Potency [10]

C=C(C)C(=O)NCCCN(C)C
inactive: outcome [1] | Potency [2] | outcome [3] | outcome [4] | outcome [5] | Potency [6] | outcome [7] | Potency [8] | Potency [9]

CCN1CCCC(OC(=O)C(c2ccccc2)c2ccccc2)C1 (stereo unspecified)
inactive: fluorescence, % of fluorescein [1] -0.0754% [at 18.6 µM] | fluorescence, % of fluorescent control [2] 0.0253% [at 18.6 µM] | activity change [3] 0.0002% [at 18.6 µM] | fluorescence, % of fluorescent control [4] 0.138% [at 18.6 µM] | fluorescence, % of Rose Bengal [5] 0.44% [at 18.6 µM] | fluorescence, % of fluorescent control [6] -0.0343% [at 18.6 µM] | fluorescence, % of fluorescein control [7] 0.088% [at 18.6 µM] | fluorescence, % of fluorescent control [8] 0.0078% [at 18.6 µM] | Potency [9]

CC1=CC(=O)CCC1
inactive: outcome [1] | Potency [2] | outcome [3] | outcome [4] | outcome [5] | Potency [6] | outcome [7] | Potency [8] | Potency [9]

C=CC(=O)N1CCOCC1
inactive: outcome [1] | Potency [2] | outcome [3] | outcome [4] | outcome [5] | Potency [6] | outcome [7] | Potency [8] | Potency [9]

CCCC=O
inactive: outcome [1] | Potency [2] | outcome [3] | outcome [4] | outcome [5] | Potency [6] | outcome [7] | Potency [8] | Potency [9]

[O-][N+](=Nc1ccccc1)c1ccccc1
inactive: outcome [1] | Potency [2] | outcome [3] | outcome [4] | outcome [5] | Potency [6] | outcome [7] | Potency [8] | Potency [9]

CCCCCCC(CCCCCCCCCCC(=O)OCC(COC(C)=O)OC(C)=O)OC(C)=O (stereo unspecified)
inactive: outcome [1] | Potency [2] | outcome [3] | outcome [4] | outcome [5] | Potency [6] | outcome [7] | Potency [8] | Potency [9]

CCO[Si](C)(OCC)OCC
inactive: outcome [1] | Potency [2] | outcome [3] | outcome [4] | outcome [5] | Potency [6] | outcome [7] | Potency [8] | Potency [9]

Nc1ccc2cc(S(=O)(=O)O)ccc2c1
active: Potency [2] 31.6 µM | Potency [6] 31.6 µM [fluorescent] | Potency [8] 31.6 µM [fluorescent]
inactive: outcome [1] | outcome [3] | outcome [4] | outcome [5] | outcome [7] | Potency [9]

CC(=O)CCc1ccc(O)cc1
inactive: outcome [1] | Potency [2] | outcome [3] | outcome [4] | outcome [5] | Potency [6] | outcome [7] | Potency [8] | Potency [9]

CC(C)(C)OC(=O)N1C[C@@H](F)C[C@H]1C(=O)O
inactive: outcome [1] | Potency [2] | outcome [3] | outcome [4] | outcome [5] | Potency [6] | outcome [7] | Potency [8] | Potency [9]

CC1CCN(CCCC(=O)c2ccc(F)cc2)CC1
inactive: outcome [1] | Potency [2] | outcome [3] | outcome [4] | outcome [5] | Potency [6] | outcome [7] | Potency [8] | Potency [9] | Potency [10]

CCCCCCCCCCCCI
inactive: outcome [1] | Potency [2] | outcome [3] | outcome [4] | outcome [5] | Potency [6] | outcome [7] | Potency [8] | Potency [9] | Potency [10]

CCOC(=O)Nc1ccc2c(c1)N(C(=O)CCN1CCOCC1)c1ccccc1S2
inactive: fluorescence, % of fluorescein [1] 0.023% [at 18.6 µM] | fluorescence, % of fluorescent control [2] 0.0825% [at 18.6 µM] | activity change [3] -0.0159% [at 18.6 µM] | fluorescence, % of fluorescent control [4] -0.268% [at 18.6 µM] | fluorescence, % of Rose Bengal [5] 0.0254% [at 18.6 µM] | fluorescence, % of fluorescent control [6] 0.0956% [at 18.6 µM] | fluorescence, % of fluorescein control [7] -0.013% [at 18.6 µM] | fluorescence, % of fluorescent control [8] -0.0127% [at 18.6 µM] | Potency [9] | Potency [10]

CCC(C(=O)NC(N)=O)c1ccccc1 (stereo unspecified)
inactive: outcome [1] | Potency [2] | outcome [3] | outcome [4] | outcome [5] | Potency [6] | outcome [7] | Potency [8] | Potency [10]

CCOC(=O)[C@H](CCc1ccccc1)N[C@@H](C)C(=O)N1CCC[C@H]1C(=O)O
inactive: outcome [1] | Potency [2] | outcome [3] | outcome [4] | outcome [5] | Potency [6] | outcome [7] | Potency [8] | Potency [9] | Potency [10]

O=C(O)Cc1cc(I)c(Oc2cc(I)c(O)c(I)c2)c(I)c1
inactive: outcome [1] | Potency [2] | outcome [3] | outcome [4] | outcome [5] | Potency [6] | outcome [7] | Potency [8] | Potency [9]
active: Potency [10] 10.7 µM

CCN1CCN(c2cc3c(cc2F)c(=O)c(C(=O)O)cn3C2CC2)CC1
inactive: outcome [1] | Potency [2] | outcome [3] | outcome [4] | outcome [5] | Potency [6] | outcome [7] | Potency [8] | Potency [9] | Potency [10]

CCCCCCOC(=O)c1ccccc1O
inactive: outcome [1] | Potency [2] | outcome [3] | outcome [4] | outcome [5] | Potency [6] | outcome [7] | Potency [8] | Potency [9] | Potency [10]

O=C(O)c1ccc[n+]([O-])c1
inactive: outcome [1] | Potency [2] | outcome [3] | outcome [4] | outcome [5] | Potency [6] | outcome [7] | Potency [8] | Potency [10]

CC(C)(O)c1ccccc1
inactive: outcome [1] | Potency [2] | outcome [3] | outcome [4] | outcome [5] | Potency [6] | outcome [7] | Potency [8] | Potency [10]
